Screening results from PubChem BioAssay.
TSHR antag = blocks TSH signaling through the human TSH receptor; TSHR-expressing cells, TSH-stimulated cAMP HTRF, 2 h; active compounds read low; actives 0.2% (n = 330,000); P16473; AID 504810; activity change, negative = inhibition, % at 11.5 µM;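 active = activity change below a set negative limit, meaning inhibition stronger than a set level, cut at about -70% in these data; inconclusive = activity change between two set negative limits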
Target sequence (P16473 whole entry, looked up): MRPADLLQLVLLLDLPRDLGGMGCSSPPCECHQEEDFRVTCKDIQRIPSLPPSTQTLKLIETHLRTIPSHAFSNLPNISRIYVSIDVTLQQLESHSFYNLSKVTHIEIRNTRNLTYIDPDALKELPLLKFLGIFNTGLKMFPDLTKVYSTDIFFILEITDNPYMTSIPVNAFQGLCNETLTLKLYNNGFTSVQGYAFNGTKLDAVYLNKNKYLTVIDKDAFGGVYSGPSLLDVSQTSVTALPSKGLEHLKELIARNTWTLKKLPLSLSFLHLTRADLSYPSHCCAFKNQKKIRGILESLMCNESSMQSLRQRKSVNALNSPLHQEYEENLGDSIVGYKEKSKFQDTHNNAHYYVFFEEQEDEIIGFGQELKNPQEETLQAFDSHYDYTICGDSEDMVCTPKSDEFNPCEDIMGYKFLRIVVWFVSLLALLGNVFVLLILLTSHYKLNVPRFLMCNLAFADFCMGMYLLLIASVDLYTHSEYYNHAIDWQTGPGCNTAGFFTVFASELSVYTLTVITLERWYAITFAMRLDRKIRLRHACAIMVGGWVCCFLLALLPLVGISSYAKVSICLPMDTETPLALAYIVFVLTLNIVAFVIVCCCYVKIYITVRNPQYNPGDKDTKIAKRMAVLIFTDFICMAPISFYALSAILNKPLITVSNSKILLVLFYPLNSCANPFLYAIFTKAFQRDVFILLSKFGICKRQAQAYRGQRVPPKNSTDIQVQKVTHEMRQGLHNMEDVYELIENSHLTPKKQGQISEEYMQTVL
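TSHR-expressing cells, 200/well, pre-treated with compound, then stimulated with EC80 TSH (4nM final) for 2 hours at 37 deg C. cAMP measured by competitive HTRF: anti-cAMP cryptate antibody in lysis buffer plus cAMP-d2, read after 30 minutes at room temperature.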
ELG1 repair inh = inhibitors of ELG1-dependent DNA repair in HEK293T cells; actives 2.3% (n = 330,000); HEK293T ELG1-luciferase reporter, luminescence, 16 h; DNA damage induced by 5-fluorouridine; Potency, µM (series often up to 46.1 µM), for the others: at the highest dose activity change, negative = inhibition, hits mostly inhibitors; also: potency is read from the fitted curve at half-maximal effect; nearly all actives have a fitted effect of over 55% in size
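Overnight (16 hr) co-exposure of 2,000 cells/well to 5-fluorouridine and compound at 37 °C preceded detection. Luciferase was quantified via ONE-Glo luminescence; loss of signal denotes inhibition.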
VP16 counter = inhibits Gal4-VP16 luciferase reporter, ROR gamma counter-screen. Potency, µM (titrated, usually from 53.6 µM), for inactives: at the top dose activity, negative = inhibition, actives largely listed as inhibitors. Drosophila S2 Gal4-VP16 UAS-luciferase, luminescence, 20 h. actives 3.5% (n = 310,000). AID 2546;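 also: Gal4-VP16 expression switched on by copper sulfate through the metallothionein promoter; potency is read from the fitted curve at half-maximal effect; nearly all actives have a fitted effect of over 50% in size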
RORg inh = blocks mouse ROR gamma transcriptional activity | P51450 | actives 5.4% (n = 310,000) | Potency, µM (series often up to 53.6 µM), for the others: top-dose activity change, negative = inhibition, actives largely listed as inhibitors | Drosophila S2 Gal4-RORgamma UAS-luciferase reporter, 20 h; also: potency is read from the fitted curve at half-maximal effect; nearly all actives have a fitted effect of over 60% in size
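ROR gamma transcriptional activity was tracked as Gal4-UAS luciferase output in stably transfected Drosophila Schneider cells, with compound added 1 hr before 700 uM copper sulfate induction and a 20 hr ambient-temperature incubation.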
Coupling enz = counter-screen for Giardia aldolase inhibitors: coupling enzyme system; coupling enzyme system counterscreen, AmpLite Red fluorescence; activity change, negative = inhibition, % at 58.2 µM, hits read low; actives 0.67% (n = 290,000); AID 2472; in the data active = activity change below about -30%
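Counterscreen lacking aldolase: glyceraldehyde-3-phosphate coupling-enzyme reagent preincubated 10 min at RT with compound (at 57.5 uM final), then substrate/coupling system with AmpLite Red added; fluorescence read at 525/598 nm after 20 min RT.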
The depositor's hits bear a star; ? = inconclusive; / = no result shown; [ ] = remark or other dose. Hits are enriched below; roughly 8% of the tested compounds scored in any of these assays. Unless noted, calls follow the shape of the dose curve; as a rule, active = well fitted curve in the direction sought with a large enough effect; inconclusive = small, poorly fitted or top-dose-only effect, or another doubt; inactive = no such curve, though single readings can be large; an effect the other way counts as inactive or inconclusive. % is scaled to controls: 0 for no effect and ±100 for the full control effect.

SMILES	TSHR antag	ELG1 repair inh	VP16 counter	RORg inh	Coupling enz
CCN(CC)c1ccc(/C=N/NC(=O)Nc2nonc2N)cc1	8.6	?	-99.1%	7.08µM*	-13.7
COC(=O)[C@@]1(Cc2ccccc2)[C@H]2C(=O)N(C)C(=O)[C@H]2[C@H]2CN=C(SCc3ccc(Cl)cc3)N21	-7.3	-1.7%	/	/	/
O=C(COC(=O)c1cccc(O)c1)Nc1ccc(N2CCOCC2)cc1	-10.6	-0.1%	/	/	/
O=C1NC2(CCCCC2)Cc2ccccc21	-4.1	?	4.7%	21.0%	-0.5
CCC1=C2CC[C@H]3C(=O)N(c4ccccc4)C(=O)[C@H]3[C@H]2[C@@]2(Cc3ccccc3)C(=NCC3CC3)OC(=O)N2C1=O	/	/	19.4%	9.4%	2.4
CN(C)CCCN(C(=O)c1cc(-c2cccs2)nc2ccccc12)c1nc2c(F)cccc2s1	2.1	-18.4%	-22.5%	?	/
O=C(NNC(=O)c1ccc(Cl)nc1)c1ccncc1	-23.7	12.7%	/	/	/
O=C(Nc1ccc(OCC(F)(F)C(F)F)c(C(F)(F)F)c1)c1ccccc1O	?	?	-8.0%[0.365 µM]	7.94µM*	0.2
Cc1sc2ncnc(Sc3nnnn3-c3ccc(Cl)cc3)c2c1C	-16.4	?	7.08µM*	3.98µM*	1.9
COc1ccccc1-c1nc(N(C)C)c2ccccc2n1	/	/	?	-15.9%	0.3
CCOc1ccc(Nc2nc(Cc3nnc(SCC(=O)c4ccc(C)c(C)c4)o3)cs2)cc1	-25.8	23.1µM*	5.1%	?	3.0
N#Cc1cc(-c2ccccc2)[nH]c1-c1nccc2ccccc12	-22.9	9.2µM*	?	10µM*	-1.1
CCOc1ccc(-n2c(=S)sc3c(=O)[nH]c(SCC(=O)C(C)(C)C)nc32)cc1	-38.7	14.6µM*	-27.8%	43.4%	2.2
CCN1CCCc2cc(CN(CCN3CCOCC3)C(=S)Nc3ccccc3OC)ccc21	-8.9	?	-13.9%	10µM*	-2.6
Cc1noc(C)c1NC(=O)Nc1ccc2c(c1)CC(=O)N([C@@H](C)CO)C[C@@H](C)[C@@H](CN(C)C(=O)Nc1cccc3ccccc13)O2	-15.5	-27.9%	/	/	/
NC(=S)N/N=C1\CCSc2ccc(Cl)cc21	-9.1	?	10µM*	2µM*	1.4
Cc1cc(C(C)(C)C)cc(C)c1S(=O)(=O)N1CCN(C(=O)c2cc([N+](=O)[O-])c[nH]c2=O)CC1	-6.3	-9.6%	-12.3%	27.4%	5.7
CCOc1cccc(/C=N/NC(=O)c2cccnc2)c1O	0.1	?	0.316µM*	0.199µM*	-0.8
O=C(N/N=C/c1cccnc1)C(O)(c1ccccc1)c1ccccc1	10.4	-8.1%	-13.4%	2.4%	-1.3
COc1ccc(C)c2sc(NNC(=O)COc3ccccc3)nc12	8.0	?	-3.9%	7.08µM*	0.6
C[C@H]([C@H](C)N1CC(=O)NC(=O)C1)N1CC(=O)NC(=O)C1	/	/	-23.7%	2.6%	0.8
S=c1[nH]nc(COc2ccccc2)n1/N=C/C(Cl)=C/c1ccccc1	-18.0	-23.2%	?	7.94µM*	-1.6
CC(=O)Nc1ccc(-c2csc(NC(=O)C3CSC4(C)CCC(=O)N34)n2)cc1 (stereo unspecified)	-2.5	?	/	/	/
CC1=CC(=O)CC(C)(C)C1(O)/C=C/C(C)=C\C(=O)O (stereo unspecified)	/	/	-1.8%	9.3%	4.1
Nc1nccc(-c2ccc(-n3cnc4ccccc43)cc2)n1	-1.0	7.3µM*	19.0%	27.8%	-5.8
SMILES	TSHR antag	ELG1 repair inh	VP16 counter	RORg inh	Coupling enz
CCOC(=O)C1CCN(C(=O)c2cc(C)n(C(C)(C)C)n2)CC1	6.7	?	5.7%	3.0%	0.8
[O-]/C(=C(\C(=S)Nc1cccc2ccccc12)[n+]1ccccc1)c1cccs1	-13.2	-6.5%	7.8%[10 µM]	?	-16.5
Cc1ccc(NC(=S)Nn2cnnc2)cc1	7.1	18.9%	-20.8%[10 µM]	-39.0%	1.1
CCCCC/C=C\C/C=C\C/C=C\CCCCCCC(=O)NC(C)C(=O)O (stereo unspecified)	/	/	0.2%	4.1%	0.9
COc1cc(NC(=S)NC2CC2)c(OC)cc1Cl	4.7	?	?	10µM*	-0.6
CCOC(=O)Cn1cc(/C=N/NC(=O)CC#N)c2ccccc21	-2.0	-8.0%	2.4%	2.4%	1.1
CN(C)c1ccc(C2CC(c3cccc(NS(C)(=O)=O)c3)=NN2C(=O)c2ccccc2)cc1 (stereo unspecified)	5.0	?	-6.5%	?	-8.8
CCOc1ccccc1NC(=O)CCSc1nc2n[nH]c(C)c2c(=N)n1-c1ccccc1Cl	2.4	3.16µM*	-7.1%	-21.5%	-4.3
COc1ccc(C(=O)/C=C/Nc2cc(C)ccn2)cc1	-8.7	?	?	0.199µM*	-0.6
C=CCN(CC=C)C(=S)NC(=O)/C=C/c1ccccc1	5.2	-2.4%	-27.2%	14.1µM*	13.4
CCc1nn2c(=O)cc(COC(=O)c3ccc(SC)cc3OC)nc2s1	-5.4	4.8%	/	/	/
COc1ccc(C(=O)N/N=c2\oc3ccccc3cc2C(=O)NCc2ccccc2)cc1	-1.1	10.3µM*	?	?	-1.6
CCOc1ncccc1C(=O)Nc1ccc(C)c(S(=O)(=O)N2CCCCCC2)c1	?	20.6µM*	/	/	/
Cc1ccc2c(C(=O)CN3CCN(C(=O)c4ccco4)CC3)c(C)[nH]c2c1	7.6	-21.7%	-8.3%	?	0.3
Cc1ccccc1C(=O)NC(=S)Nc1ccc(S(=O)(=O)N2CCOCC2)cc1	-9.4	-12.7%	17.8µM*	20µM*	4.2
CC(C(=O)Nc1ccc(Cl)cc1Cl)N1C(=O)NC2(CCCC2)C1=O (stereo unspecified)	-4.9	4.3%	2.8%	20.0%	0.8
Cc1sc(NC(=S)Nc2ccc(F)cc2)c(C(N)=O)c1C	-5.2	0.0%	11.2µM*	8.91µM*	-4.2
COc1ccc(OC)c(Nc2nc(NCCCN(C)C)nc(N)c2[N+](=O)[O-])c1	-1.6	-1.2%	10µM*	10µM*	2.3
COc1ccc(Oc2ncc3nc(C)c(=O)n(C[C@H]4CCCO4)c3n2)cc1	/	/	1.4%	7.0%	0.5
Cn1nc(-c2ccc(N3CCOCC3)c(NS(=O)(=O)c3ccc(Cl)cc3)c2)c2ccccc2c1=O	-36.8	0.9%	-8.3%	10µM*	-5.5
COc1ccc(NS(=O)(=O)c2nnc(NC(=O)c3ccccc3F)s2)cc1	5.9	4.8%	-0.5%	20.5%	11.7
CC(C)(C)OC(=O)[C@H](Cc1ccccc1)NC(=O)c1nc[nH]c1C(=O)NCc1ccccc1	-5.6	-14.7%	15.8µM*	11.2µM*	-1.3
O=C(COc1ccc(C(=O)NCCN2CCOCC2)cc1)Nc1cccc(C(F)(F)F)c1	/	4.1%	/	/	/
